# Compounds with a hit are over-represented: about 0.67% of the library has one in this group of screens.
# Rango dissoc inh: prevents RanGTP from dissociating the Rango-importin beta complex. O95149+P62826. hit rate 0.071% among 340,000. Biochemical FRET Rango-importin beta, RanGTP-induced dissociation. Potency, µM (series often up to 46.1 µM), for inactives: at the top dose activity change, negative = inhibition; also: % of control where 0% means no effect; nearly all actives have a fitted effect of over 45% in size
#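 Two FRET readings bracket the reaction: one 5 min after compound meets Rango–importin beta, another 45 min after RanGTP-RCC1 (0.6 uM Ran, 0.2 uM RCC1, 2 mM GTP) is added. Only the second defines inhibition.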
# Rango-impB inh: prevents formation of the Rango-importin beta complex | Rango CFP/YFP FRET sensor + importin beta, 45 min | Q14974 | Potency, µM (top dose mostly 92.2 µM), for inactives: at the top dose inhibition of complex formation | AID 540263 | hit rate 0.031% among 340,000;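 also: 0% = DMSO wells and 100% = buffer wells lacking importin beta; nearly all actives have a fitted effect of over 15% in size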
#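 FRET biosensor (snurportin 1 IBB flanked by EYFP and cerulean), 50 nM, with compound 5 min, then 0.125 microM importin beta in PBS, 1 mM DTT, 0.02% Tween-20, 0.1% BSA. CFP/YFP ratio read after 45 min at room temperature; pre-read flags interference.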
# gsp antag: gsp mutant antagonism | gsp-mutant cells, cAMP HTRF, 30 min | Potency, µM (doses to about 76.9 µM), for inactives: at the highest dose activity change, negative = inhibition, actives largely listed as inhibitors | hit rate 0.4% among 340,000 | AID 624288; calls by dose curve; cell line not stated here;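 also: intracellular cAMP measured with PDE inhibitor Ro 20-1724 present during compound exposure; % is scaled to controls: 0 for no effect and ±100 for the full control effect; nearly all actives have a fitted effect of over 65% in size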
#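 G418-selected cells were plated in DMEM/10% FBS for 16-24 h at 37C, then treated with compounds plus the PDE inhibitor […] (300 uM solution added) for 30 min at 37C. Intracellular cAMP was measured by HTRF after 30 min lysis at room temperature.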
# gsp ag: activates gsp, the McCune-Albright syndrome mutation; Potency, µM (titrated, usually from 76.9 µM), for the others: top-dose activation (cAMP increase), most hits filed as activators; hit rate 0.13% among 340,000; gsp mutant cells, cAMP HTRF, 30 min; AID 624287; active = well fitted activation curve with a large enough effect; inconclusive = small, poorly fitted or top-dose-only effect, or another doubt; inactive = no such curve, though single readings can be large or run the other way; cell line not stated here;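 also: phosphodiesterase inhibitor Ro 20-1724 added with compounds to block cAMP breakdown; nearly all actives have a fitted effect of over 60% in size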
#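 Cells stably selected in G418 were plated at 2000/well, grown 16-24 hr, then given compounds in DMSO with the PDE inhibitor […] (300 uM solution added) for 30 min at 37C; cAMP was read by HTRF.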
# S-ASM inh: inhibitors of human secretory acid sphingomyelinase | P17405 | placental ASM, HMU-PC fluorogenic substrate, 60 min | Potency, µM (titrated, usually from 57.5 µM), inactives show top-dose activity change, negative = inhibition, hits mostly inhibitors | hit rate 0.006% among 340,000; active = well fitted inhibition curve with a large enough effect; inconclusive = small, poorly fitted or top-dose-only effect; inactive = no such curve, though single readings can be large or run the other way
# Target sequence (P17405 47-631 limits assumed): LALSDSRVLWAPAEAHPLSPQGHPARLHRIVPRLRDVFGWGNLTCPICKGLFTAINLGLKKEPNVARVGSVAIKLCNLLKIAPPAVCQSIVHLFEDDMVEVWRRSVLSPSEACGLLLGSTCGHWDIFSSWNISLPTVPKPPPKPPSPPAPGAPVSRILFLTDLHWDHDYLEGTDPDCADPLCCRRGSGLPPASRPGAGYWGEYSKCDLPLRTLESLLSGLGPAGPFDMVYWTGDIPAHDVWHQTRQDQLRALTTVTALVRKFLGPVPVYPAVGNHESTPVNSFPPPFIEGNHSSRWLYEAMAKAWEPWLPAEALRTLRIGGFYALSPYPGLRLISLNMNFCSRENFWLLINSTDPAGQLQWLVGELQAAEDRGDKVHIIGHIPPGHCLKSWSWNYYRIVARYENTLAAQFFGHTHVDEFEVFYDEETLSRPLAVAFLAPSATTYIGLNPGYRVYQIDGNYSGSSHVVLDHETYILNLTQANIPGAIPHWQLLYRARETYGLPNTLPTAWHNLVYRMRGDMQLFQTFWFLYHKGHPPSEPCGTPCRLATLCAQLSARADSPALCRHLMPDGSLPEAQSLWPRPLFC
#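 qHTS format. ASM enzyme prepared from human placenta hydrolyses the fluorogenic substrate HMU-PC0 (9 uM final) over 60 min at 37 °C after a 10 min compound preincubation.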
# Active calls of the source: *; i = inactive; u = inconclusive; x = not tested or not shown; [ ] = dose if it differs, or a comment. Unless noted, calls follow the shape of the full dose curve. Potency is read from the fitted curve at half-maximal effect.
SMILES,Rango dissoc inh,Rango-impB inh,gsp antag,gsp ag,S-ASM inh
O=C(Nc1ccc(S(=O)(=O)Nc2ncccn2)cc1)c1cnc(Cl)c(Cl)c1,0%,-2%,-5%,3%[15.4 µM],0%
Cn1nc(C(=O)NNC(=O)c2cccc(Cl)c2)ccc1=O,-5%,3%,4%,11%,2%
COc1ccc(NC(=O)c2cc(C)no2)cc1,-4%,-3%,1%,26%,1%
Cn1c(=O)c2c(nc(CCC3CCCC3)n2C)n(C)c1=O,22%,2%,23%,11µM*,0%
O=C(Cn1nc(-c2ccccc2)ccc1=O)Nc1ccc(N2CCN(C(=O)c3cccs3)CC2)cc1,-5%,-4%,-1%,-21%[15.4 µM],-8%
COc1ccc(C2CC(=O)C3=C(C2)NC(C)=C(C(=O)Nc2ccccc2C)C3c2coc3ccc(C)cc3c2=O)cc1OC (stereo not drawn),1%,-1%,-12%,1%,-2%
CCCCNc1nc2c(S(=O)(=O)c3ccccc3)nnn2c2ccccc12,-6%,-3%,19%,22µM*,4%
O=C(Nc1ccc(S(=O)(=O)Nc2nccs2)cc1)c1cccc(N2C(=O)c3ccccc3C2=O)c1,-19%,u,-12%,8%,-2%
Cc1sc2ncnc(N3CCC(C(=O)NNC(=O)COc4ccccc4Cl)CC3)c2c1C,-8%,0%,u,-4%,x
CN(CC(=O)Nc1ccc(F)cc1)C(=O)c1ccc(OCc2cn3ccccc3n2)cc1,4%,-2%,-5%,7%,4%
Cc1ccc(/C=N/NC(=O)c2nnn(-c3nonc3N)c2-c2ccc3c(c2)OCO3)s1,-1%,-1%,40µM*,37%,-4%
Cc1cc(C)cc(C(=O)NC(=S)Nc2ccc(-c3cc4ccccc4oc3=O)cc2)c1,-26%,-4%,4%,4%,24%
Nc1nonc1-n1nnc(C(=O)N/N=C/c2cccc(Cl)c2)c1-c1cccs1,15%,5%,40µM*,-2%,-10%
C=CCOc1ccc(C2C(C(=O)c3ccco3)=C(O)C(=O)N2Cc2cccnc2)cc1 (stereo not drawn),-1%,0%,14%,28µM*,-3%
O=C1C=CC(=O)c2c(O)c(N3CCN(CCO)CC3)c(Cl)c(O)c21,-21%,u,u,28%,0%
N#C/C(=N\Nc1ccc(Cl)c(Cl)c1)C(=O)C1CC1,10%,u,25µM*,-24%,-22%
OCc1nc2ccccc2n1Cc1c(F)cccc1Cl,-5%,-1%,11%,1%,3%
COCCCn1c(=O)c2sccc2n2c(CCCC(=O)NCc3ccccc3OC)nnc12,0%,2%,-1%,u,1%
COc1cccc2cc(C(=O)C3=C(O)C(=O)N(Cc4ccco4)C3c3cccnc3)oc12 (stereo not drawn),-23%,u,-2%,10µM*,-4%
CCc1c(C(=O)O)[nH]c2ccc(Br)cc12,-7%,2%,11%,4µM*,-2%
CCC(C)Sc1cc(-c2nc3ccc(C)cn3c2NCc2ccccc2)ccc1OC (stereo not drawn),15µM*,u,u,u,497%
Cc1ccc(C(=O)c2c(C)oc3c2C(=O)C(=O)c2ccccc2-3)cc1,-23%,-1%,-5%[15.4 µM],8%,-19%
NNC(=O)c1[nH]c2ccc(Br)cc2c1-c1ccccc1,-7%,1%,1%,14%[15.4 µM],-10%
Cn1ncc(Cl)c1C(=O)N1CCN(S(=O)(=O)c2ccc(Cl)s2)CC1,-12%,0%,2%,-24%,2%
Cc1nc(-c2ccccc2)[nH]c(=O)c1Oc1ccc(Cl)cc1Cl,5%,-1%,-10%,0%,0%
SMILES,Rango dissoc inh,Rango-impB inh,gsp antag,gsp ag,S-ASM inh
CN(CC(=O)Nc1cccc(F)c1)C(=O)c1cccc(S(=O)(=O)N2CC3(C)CC2CC(C)(C)C3)c1 (stereo not drawn),13%,4%,-21%,1%[15.4 µM],-13%
O=C1Nc2ccccc2C12OCC(COc1ccc(Cl)cc1)O2 (stereo not drawn),1%,4%,-25%,8%,-9%
O=C(CCc1[nH]c2ccccc2c1Sc1ccccc1)NCCO,1%,0%,-15%,14%,7%
CC1CCN(S(=O)(=O)c2cc(F)ccc2CN2C(=O)c3cccnc3C2=O)CC1,-22%,1%,12%,u,2%
COc1cc(CNn2nnnc2N)cc(Br)c1OCc1c(Cl)cccc1Cl,-9%,-5%,40µM*,-3%,-12%
COc1ccc(CCNC(=O)c2ccc(N(C)S(=O)(=O)c3ccc(C)cc3)cc2)cc1OC,11%,-10%,28µM*,6%,0%
Cc1c(C(=O)N2CCOCC2)sc(NC(=O)c2ccc([N+](=O)[O-])cc2)c1C#N,7%,-2%,35µM*,19%[15.4 µM],-4%
Cc1cc(=O)[nH]c(SCC(=O)C23CC4CC(CC(C4)C2)C3)c1C#N,4%,2%,35µM*,19%,4%
O=C(Nc1cccc([N+](=O)[O-])c1)c1ccc2nc(N3C(=O)CCC3=O)sc2c1,1%,-1%,u,-2%,-10%
CCNC(=S)N1CCN(c2nc(-c3cccc(OC)c3)cs2)CC1,3%,3%,32µM*,20%,-6%
CCOc1cc(/C=C2\C(=N)N3N=C(S(=O)(=O)CC)SC3=NC2=O)ccc1OC(=O)c1ccco1,u,5%,4%,-19%,u
COc1cc2c(cc1NC(=O)CSc1nccn1C)oc1ccccc12,-3%,-1%,28µM*,2%,-1%
COc1ccc(C2c3ccsc3CCN2C(=O)NC(C)(C)C)cc1 (stereo not drawn),12%,-1%,32µM*,0%,1%
COCCCn1c(=O)/c(=C\c2cccc(OC)c2OC)s/c1=C(/C#N)C(=O)Nc1ccc(C(=O)O)cc1,u,u,14µM*,0%,8%
CCOC(=O)N1CCN(C(=O)c2oc3ccc(S(=O)(=O)N4CC(C)CC(C)C4)cc3c2C)CC1 (stereo not drawn),-4%,-5%,35µM*,3%,-3%
COC(=O)c1ccc(CC(=O)c2ccc(O)cc2O)o1,-16%,u,u,4%,0%
CN(C)/C=C/c1onc(-c2ccccc2Cl)c1C#N,19%,2%,11µM*,-2%[15.4 µM],0%
CCn1c(SCC(=O)Nc2nccs2)nnc1-c1ccc(S(=O)(=O)N2CCCCCC2)cc1,-17%,1%,40µM*,20%,3%
C=CCN(C(=O)C1CC(=O)N(C2CCCC2)C1)c1nc(-c2ccc(S(C)(=O)=O)cc2)cs1 (stereo not drawn),4%,u,40µM*,5%,-3%
COc1ccc(CCNc2nc(-c3ccc(O)cc3)cs2)cc1OC,-10%,0%,35µM*,7%,0%
CCOC(=O)N1CCN(CC(=O)c2ccc(O)c(C)c2O)CC1,14%,1%,-2%,15%,3%

# Screening results from PubChem BioAssay.
